Here are results for 100 sequences from the supplement of paper PMC11417369.

Over roughly 25,000 sequences, “ln(normalized median fluorescence intensity)” has its median near 6.7; the highest 2% begin near 10. For the sample, the highest values were picked, then their nearest neighbours and some sequences at random.

The test system of this experiment is PfHDP1 homeodomain (GST-tagged). Kind of experiment: gcPBM binding intensity (ln(normalized median fluorescence intensity)); higher = stronger DNA binding. Summed up:
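Binding intensity values are the highest Masliner-normalised natural-log median intensity among replicate spots of either probe orientation. The binding step lasted 1 h in 1× PBS with 1% milk, 0.2 mg/ml BSA, 0.5% salmon testes DNA and 0.03% Triton X-100, using GST-tagged P. falciparum DNA-binding domains expressed in E. coli on an Agilent 4 × 180k array of primer-extended double-stranded 36-bp intergenic genomic probes plus negative controls. Alexa488 anti-GST antibody and a 488 nm scan detected bound protein.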
As for “CATAAATTAATAGTCACACACGTATTTTTTATATAT [CACACA_site2526]”, the “gcPBM binding intensity (ln)” value amounted to 6.16.
Then “ATGTATGTGTATATATGTACATAATATATATCTTTT [XGTACX_site8666]”, with 6.6; and “AATATATCATTATATAAACACACAATATGTTTTTTA [CACACA_site9260]”, with 6.22.
For “TGGGTGTAGAACAATTGTACTTTGTAAAAATATAAG [XGTACX_site8464]” the value was 6.59; for “TATAAACATTAAAGGTGTACAATTTAATTTCAATTT [XGTACX_site2944]”, 6.28; for “TAATAAATAAAAACATGTACATATATACATATATGT [XGTACX_site485]”, 6.35.
For “TTATATGCTCAATGTTGTACATGTAGATATATATAT [XGTACX_site8211]” the value was 9.77; for “TTATAATATATATACAGTACATATATAAAATAATAT [XGTACX_site5917]”, 6.5.
Regarding “AGTATATACACGTGCGTGCACAGATATTCTTTTTTT [GTGCAC_site9398]”, the “gcPBM binding intensity (ln)” value is 9.58.
On to “ATATATATATATTGCACACACAATTATTATTATTAT [CACACA_site2299]”, for which the “gcPBM binding intensity (ln)” value came out at 10.6.
Then “AATTATATAACAAATTGTACGAATGAAAATATTATT [XGTACX_site4237]”, with 6.79.
For “ATATTTTTATTAGTAGTGCAATTTAGTGTATATATA [GTGCAC_site9542]” the value was 10.1; for “AAGATTAAAAATTGCACACAAAAATATATTTTCTAT [CACACA_site1305]”, 9.78; for “ATTTTACATATTTGCACACATATATTTAAATACATA [CACACA_site4627]”, 10.8.
For “TTTCTAATTTATATCACACACATATATTTATAGTAA [CACACA_site6280]” the value was 6.53.
For the sequence AATAGATTTTTATGCGTGCACACATTTAACAAAAAA, the “gcPBM binding intensity (ln)” value is 10.3.
In the case of TTTTTATTTTCATATGTGCACTTATATATATATATA, the “gcPBM binding intensity (ln)” value is 10.2.
For “TTCTATTTTATATGTGCACACATATACACCCACAAA [CACACA_site1130]” the value was 10.9; for “TTTATCAAAATAAATGCACACAAATTGCACATATCT [CACACA_site8281]”, 10.9.
For CAGTTGTTAATTTGTGTGCACCAAATATTATACATA the value was 10.5.
For “TAATTACCATATGGTACACACATATATATATGTATA [CACACA_site3487]” the value was 7.02; for “TAACTTAATTTTAATGCACACAATTTATATATATAT [CACACA_site6022]”, 10.5; for “TATATATATAATATTGCACACAAAATTAAAAGTAAA [CACACA_site7889]”, 9.61.
With “AGCACGCACAGACACACACACATATTTATATTTATA [CACACA_site6291]”, the “gcPBM binding intensity (ln)” value was found to be 7.62.
For “TATTAACACTTTATAGAAACAAAAAAATAAGCAAAA [XGTACX_negctrl_site295]” the value was 6.79; for “ATATATATATTTATAGTGCATTTATATTAAAATATC [GTGCAC_site9818]”, 8.5; for “GGATGCACACAAAAGGGTACATAAGAAAAAAACAGG [XGTACX_site8570]”, 9.42.
As for “TATGAATGCTTTTATGCACACGTACAAAAATATTAT [CACACA_site8851]”, the “gcPBM binding intensity (ln)” value is 9.99.
For “AGAATTAAAAACAGTTGTACAAAAAGTTGTATAAAT [XGTACX_site411]” the value was 7.41; for AATCATATTAGTATGGTGCAACATATATAAATATAT, 11; for TAAAATAATATTTATGTGCACATATAATTATTAATT, 10.7.
For “TTTATATTTTTTTTTGCACACTTTAAAAAAATATAT [CACACA_site1146]” the value was 9.29; for TTTCAAATGGAATGTGTGCACATAAATGTAAATAAA, 10.8; for “TTTGATCGATGGATTTAACACACAAAAAAAAAAAAA [CACACA_site9279]”, 6.32.
For GTTTACATCATTCTGGTGCAAAAAAAAAAAAAAATA the value was 10.5.
In the case of “GTATATAATATTAGTGCACACACAAAAATGTACTAA [CACACA_site8112]”, the “gcPBM binding intensity (ln)” value turned out to be 10.3.
Then “GCTAAAAGTATATGCACACACATATAGATGCACATA [CACACA_site6868]”, with 10.7.
As to “TAAGAAATAAATAGTACACACATAGACACCCACCGA [CACACA_site1516]”, the “gcPBM binding intensity (ln)” value stood at 7.1.
Then “GTCGAGGATATATAAAGTACATATATATATATGATA [XGTACX_site1128]”, with 6.41; and “AATGAGAAGGACTGCACACTAAAATGGAAGGAGAAA [CACACA_site1575]”, with 6.97.
Then “TATACACATATATAAAGTACATATATGTGTAAAAAA [XGTACX_site8582]”, with 6.8.
As for “TTTAAGAATTAACGGGGTACAATTCTTAAATATATA [XGTACX_site669]”, the “gcPBM binding intensity (ln)” value is 6.33.
Then “TAAAGAAACTATTCAACACACGGTCTAATTATTACA [CACACA_site1064]”, with 6.15; and “TACATACATACATACACACATACATATGTATATATA [CACACA_site2480]”, with 7.37.
For “AATATTTTTTTTTAAACATGCATATTTGCATTACCC [TGCATGCA_site437]” the value was 8.67; for “ACATTAAAAAATTGTTTGCACTATATAAAATATTAA [GTGCAC_site9728]”, 8.82.
Then “ATATATATATATATATGTACATATTTTTAATTATAA [XGTACX_site7444]”, with 9.45; and “AATATACAAAATAAATAAAATATATATATATATATA [CACACA_negctrl_site216]”, with 9.24.
For the sequence “ATACATATGGTGGATCGTACATATATATAATATGTA [XGTACX_site8631]”, the “gcPBM binding intensity (ln)” value was determined as 6.5.
As to “TGAAATAAATAATGCACACTCTACAGATATACGTAT [CACACA_site5270]”, the “gcPBM binding intensity (ln)” value turned out to be 10.1.
For “GAAAATAGAAAAAGCACACATATATTTTGGAATGTA [CACACA_site551]” the value was 6.5; for “AATAATATTAACACACGTACAAAAGCAAACAACCAA [XGTACX_site7410]”, 7.16.
For “ATTTGATAGACACATGCACACATGCAATACTTTATT [CACACA_site5633]” the value was 9.05; for “TATATATATATTTTTGCACACATTTTTTAAGGTACA [CACACA_site2145]”, 10.3.
On to “AATTTAATATAATGCACACATAAAACAAAAACAAAA [CACACA_site529]”, for which the “gcPBM binding intensity (ln)” value is 10.5.
As for TGTTAAAATTATTTGGTGCACTTGTTTTACCTTATT, the “gcPBM binding intensity (ln)” value came to 9.92.
For “TTAGTAAATACATTTGCACACATTATTTTTTAACAT [CACACA_site5448]” the value was 10.7; for “ATATAACGAATAATTACACACTATAAAAAAAGATCT [CACACA_site2862]”, 6.63.
For “GCACATATGAATATAATACACACTTGTATTATTAAT [CACACA_site1841]” the value was 6.59.
As to “ATATATTTGATAAGAGTGCACAAATACATACATACA [GTGCAC_site9704]”, the “gcPBM binding intensity (ln)” value is 9.65.
Then “ATACCATATAATTATGTGAGAAAATATAATATTCAT [CACACA_negctrl_site310]”, with 6.55; and “AAAATTTAATATAATGCACACATAAAAAAAAATTCA [CACACA_site8640]”, with 9.79.
For “AATTTATTTTTAAAAAGTACATACTTAAGAAAACGA [XGTACX_site3660]” the value was 6.85.
Then TGCAATTTAATATGAGTGCATATATTGAGAAAATAC, with 9.36; and “ATTGTATATGTATATGCACACAATATATGTACTTAT [CACACA_site2611]”, with 9.66.
In the case of “TAAACATAAATATGCACACATATACATATATTCATA [CACACA_site2667]”, the “gcPBM binding intensity (ln)” value turned out to be 9.75.
Take “TTTTGAATATTTGGTCGTACGTAAAAATAGATAATT [XGTACX_site5755]”: the “gcPBM binding intensity (ln)” value was determined as 6.75.
Then “CATATATATTTGTTCACACACACACTAATAAAAAAA [CACACA_site8787]”, with 6.85; and “AAAAATAAAATATATACATGCATATACATATTATAT [TGCATGCA_site668]”, with 6.31; and “ATTAAGTACTAAAAAGTGCAGTTCGGTACTGTGCTT [GTGCAC_site9755]”, with 6.42.
For “CCTTTTTTTTTTTTATGTACTAAAATAAAATTAGAA [XGTACX_site5956]” the value was 6.14; for TAGGTACATAAATTGGTGCAAAGTGTACATATATAT, 10.8; for “TATAATATAATATATGCACACAAATATGTATATATG [CACACA_site8664]”, 9.95.
Take ATTTATATTAAAAGTGTGCACTTTTTTTTTTTTTTT: the “gcPBM binding intensity (ln)” value turned out to be 8.1.
Then “CATGCTTATATGTGCACACACAAAAGAAAAGAAAAA [CACACA_site1655]”, with 11; and “AAAAAAAAATTAAACATACACACGTTACTATTTTTA [CACACA_site1687]”, with 6.29; and “CACATAAATAATTAAACACACATTGTTCTAGACAAT [CACACA_site2378]”, with 6.51.
For “ATAAAAAAATAAAACACACACATATAGATTATAGAT [CACACA_site7343]” the value was 7; for “TCAAAAAATATATTTGCACACTCAAAAAAAAAAAAA [CACACA_site860]”, 10.2.
For “TCATTAAATGTTTAGGTGCATACTTTAATTTTTAAT [GTGCAC_site9906]” the value was 9.31.
As to “TATTTTTGTATATATTTATTCTTATTTTACAGGAAA [TGCATGCA_negctrl_site472]”, the “gcPBM binding intensity (ln)” value came out at 6.22.
For “CCCATGCATTTTTGCACACACATATATTTATAAATA [CACACA_site6785]” the value was 10.7; for “AAAATATATTCAACTTGTACATATATATATATATAT [XGTACX_site7629]”, 9.4.
As to “GGACAAGTTAAACGCACACAAATATATACCCCCATA [CACACA_site4996]”, the “gcPBM binding intensity (ln)” value is 7.91.
Then “TTTTTATTACATAATTAAAAAAAATAATAAAATAAA [XGTACX_negctrl_site249]”, with 6.03; and “TCATACAATATTAAATGTACATATATATATATATAT [XGTACX_site8828]”, with 9.25.
Then “TAGAAATATATAAATTGTACATGTTTGTATAATATA [XGTACX_site2097]”, with 6.44; and “ATATATATTAAAAATAGTACATATAATAAAAATCAT [XGTACX_site4265]”, with 6.57; and “TTATAATTTTAATGTGCACACAATTAAAATATTATA [CACACA_site5172]”, with 10.2.
For “TTTTTTTTTTTTTTTGCACACACATTGAATTATTAT [CACACA_site198]” the value was 9.13; for “TTACATATTTTCATTTGTACATATTCATTTTTTTTC [XGTACX_site6988]”, 6.47; for “ATCATTTGCTCACGCACACACACATAAAAAGAAAAA [CACACA_site4349]”, 9.55.
Regarding “ATATATATATATATTGCACACACAATTATTATTATT [CACACA_site8721]”, the “gcPBM binding intensity (ln)” value was 10.6.
For ATAATAAAATGGAGAGTGCATACATGTTTATTTTAT the value was 7.7.
On to “TTAAAAAAGAATTGTGCACACACAAAAAATGTTCAT [CACACA_site1102]”, for which the “gcPBM binding intensity (ln)” value is 10.6.
For “TATATTATTCATTAAGCACACATTATTTTTATAATA [CACACA_site6056]”, the “gcPBM binding intensity (ln)” value was determined as 6.36.
For “CATTAATAAAAAAAAAGTACAAAAAATATATATATT [XGTACX_site2091]” the value was 6.88; for “TGTATATGGTTTGTGCAAAAATTTATTAATGTGTAA [TGCATGCA_negctrl_site374]”, 10.1.
For “TTTAATTTGATAGACACATGCACACGTGCAATACTT [TGCATGCA_site777]” the value was 10.9; for “GTTTATGTTAAACCATGTACTTAATATTTTATTCTT [XGTACX_site3761]”, 6.29.
